The whole screen tested about 200,000 compounds, of which about 15 (0.007%) were called active. Shown is part of a subset that was picked to be rich in actives. Unmarked numbers belong to inactive results. Rule as the data show it: active = displacement above about 50%; inactive = the rest.
Target: E3 ubiquitin-protein ligase XIAP (Homo sapiens) (UniProt P98170)
Assay: XIAP antagonists, biochemical, IAP family, fluorescence polarization (AID 1018)
Details: XIAP BIR domain, fluorescence polarization peptide displacement; at 20 µM; active compounds read high

E3 ubiquitin-protein ligase XIAP (Homo sapiens), sequence (P98170 whole entry, looked up): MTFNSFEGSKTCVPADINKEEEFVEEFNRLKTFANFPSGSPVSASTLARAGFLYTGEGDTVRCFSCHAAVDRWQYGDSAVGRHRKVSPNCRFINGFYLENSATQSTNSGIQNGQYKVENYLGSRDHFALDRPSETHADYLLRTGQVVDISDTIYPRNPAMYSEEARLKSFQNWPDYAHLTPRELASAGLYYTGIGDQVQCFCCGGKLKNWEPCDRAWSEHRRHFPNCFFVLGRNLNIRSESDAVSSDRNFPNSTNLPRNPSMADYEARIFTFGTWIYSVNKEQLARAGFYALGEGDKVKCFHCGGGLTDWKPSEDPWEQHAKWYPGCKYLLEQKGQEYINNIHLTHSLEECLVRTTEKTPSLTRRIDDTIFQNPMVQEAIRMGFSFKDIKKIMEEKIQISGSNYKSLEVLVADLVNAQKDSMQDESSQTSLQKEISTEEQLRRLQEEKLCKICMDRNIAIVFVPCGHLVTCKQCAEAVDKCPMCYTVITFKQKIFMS

Compared with `O=c1[nH]nc(CNc2ccc(OC(F)(F)F)cc2)c2ccccc12`, `COc1ccc(NC(=O)OCCN2CCN(Cc3ccccc3)CCC2=O)cc1` is lower in displacement: -3.9% for the first, -8% for the second.

Compared with `COc1ccccc1N(C)S(=O)(=O)c1ccc(C(=O)Nc2ccc3nc(C)sc3c2)cc1`, `CC(=O)Nc1ccc(NC(=O)C(C)c2cccc(C(=O)c3ccccc3)c2)cc1` (configuration not stated) is higher in displacement: 1.3% for the first, 2.4% for the second.

Compared with `Cc1cc(C(F)(F)F)nn1CC(=O)N(C)c1ccccc1`, `COc1cccc(-c2cc(C(=O)NCCCn3ccnc3)c3ccccc3n2)c1` is lower in displacement: -1.9% for the first, -3% for the second.

Compared with `CCNS(=O)(=O)c1ccc(Br)c(OC)c1`, `CCC(C)NC(=O)Cc1c(OC)ccc2cc(Br)ccc12` (configuration not stated) is lower in displacement: -3.2% for the first, -4.6% for the second.

First: COc1cc2nc(CN3CCN(S(=O)(=O)c4ccc(Cl)cc4)CC3)[nH]c(=O)c2cc1OC
Second: COc1ccccc1N1CCN(C(=O)CCN2C(=O)c3cccc4cccc(c34)C2=O)CC1
The displacement of the first is lower: -6.8% for the first, -4.4% for the second.

Compared with `C#CCOCCOCCOCCNc1nc(N2CCN(C(=O)[C@H](CCCCN)n3cc([C@@H](N)C(C)CC)nn3)CC2)nc(N2CCN(C(=O)[C@H](CCCCN)n3cc([C@@H](N)CO)nn3)CC2)n1` (some centres not stated), `CCOC(=O)c1ccc(NC(=S)NCCCN2CCCCC2)cc1` is lower in displacement: 3.3% for the first, -4.4% for the second.

Going from `CN(C)S(=O)(=O)c1ccc(C(=O)Nc2ccnn2C2CCCCC2)cc1` to `O=C(Cn1c(=O)oc2cc(S(=O)(=O)N3CCCCC3)ccc21)N1CCc2ccccc2C1`, the displacement falls from -3.3% to -5.2%.

Compared with `COc1ccc(-c2nc(CC(=O)O)cs2)cc1OC`, `COC(=O)c1cc2c(-c3ccccc3)c(C)c3ccccn3c-2c1C(=O)OC` is higher in displacement: -0.6% for the first, 26% for the second.

Compared with `Cc1ccc(C2NC(=O)NC3=C2CCc2ccccc23)cc1` (configuration not stated), `O=C1NC2=C(CCc3ccccc32)C(c2ccccc2)N1` (configuration not stated) is lower in displacement: -5.1% for the first, -5.4% for the second.

Going from `CCOC(=O)c1c(-c2ccc(C)o2)csc1NC(=O)CSc1nnnn1-c1ccccc1` to `COC(=O)c1c(Cl)c2n3ccccc3c(C)c(-c3ccccc3)c-2c1C(=O)OC`, the displacement rises from -8.2% to -0.6%.

Compared with `CCCCCCCCNC(=O)c1cnsn1`, `C=CCSc1nnc(-c2ccccc2NC(=O)CC)c(=O)[nH]1` is lower in displacement: -0.1% for the first, -1.1% for the second.

First: O=C(Cn1cc2c(n1)CCCCC2)NC1CCN(Cc2ccccc2)CC1
Second: N#Cc1nc(COc2ccccc2)oc1N1CCN(Cc2ccccc2)CC1
The displacement of the first is lower: -4.9% for the first, 0.7% for the second.

For `CCCc1cc(-c2n[nH]c(=S)n2CC)cs1`, the displacement was -5.7%.

`CC(C)c1ccc(C2NC(=O)NC3=C2CCc2ccccc23)cc1` (configuration not stated) was tested, and the displacement was 52.5% (active).
In the case of `COC(=O)c1cc2n3ccccc3c(C)c(-c3ccccc3)c-2c1C(=O)OC`, the displacement is reported as 72.2% (active).

Source: PubChem BioAssay AID1018 (Sanford-Burnham Center for Chemical Genomics, 2008)
